Assay outcomes: PubChem BioAssay, National Center for Advancing Translational Sciences (NCATS)
A selection: hits, their analogues and other compounds. The true share with any hit is near 19%.
DT40 TDP1 CPT – DT40-hTDP1 cell growth loss with CPT; chicken DT40 Tdp1-/-;hTDP1 cells + 20 nM CPT, ATP luminescence, 48 h; Potency, µM (titrated, usually from 46.2 µM), for the others: top-dose activity change, negative = growth inhibition, usual class: inhibitors; 12% of 420,000 active; note: potency is the fitted concentration of half-maximal effect; nearly all actives have a fitted effect of over 55% in size
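Cell growth measured by CellTiter-Glo luminescence after a minimum 48 h, 37 C compound exposure with 20 nM CPT in Tdp1-knockout DT40 cells stably expressing hTDP1, seeded 400/well; qHTS titration format.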
uPA generation – blocks generation of uPA at the cell surface; cell surface uPA generation assay, qHTS; Potency, µM (highest dose often 38.3 µM), without a hit: at the top dose activity change, negative = inhibition, usual class: inhibitors; 0.31% of 330,000 active; AID 540303; active = well fitted inhibition curve with a large enough effect; inconclusive = small, poorly fitted or top-dose-only effect; inactive = no such curve, though single readings can be large or run the other way; tested in mouse RAW 264.7 cells; note: potency is the fitted concentration of half-maximal effect; nearly all actives have a fitted effect of over 55% in size
DT40 TDP1 no CPT – qHTS for Inhibitors of human tyrosyl-DNA phosphodiesterase 1 (TDP1): qHTS in cells in absence of CPT; DT40 Tdp1-/- hTDP1 cells, no CPT, ATP luminescence, 48 h; Potency, µM (top dose mostly 46.2 µM), for the others: at the highest dose activity change, negative = growth inhibition, actives largely listed as inhibitors; 15% of 420,000 active; AID 686978, 2013; note: potency is the fitted concentration of half-maximal effect; nearly all actives have a fitted effect of over 55% in size
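No-CPT arm: Tdp1-/-;hTDP1 DT40 cells (400/well) plus compounds, incubated ≥48 hr at 37 °C. Readout CellTiter-Glo luminescence.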
HT1080NT lethal – kills 2HG-producing HT-1080-NT fibrosarcoma cells; AID 686970; Potency, µM (top dose mostly 46.1 µM), inactives show at the top dose activity, negative = less viability, hits mostly cytotoxic; HT-1080-NT fibrosarcoma viability, CellTiter-Glo ATP luminescence, 48 h; 1.6% of 360,000 active;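 note: NT is the 2HG producing partner of a matched IDH1 knockdown line; potency is the fitted concentration of half-maximal effect; 0% = DMSO-treated cells and -100% = media-only wells without cells; nearly all actives have a fitted effect of over 55% in size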
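Viability of the 2HG-overproducing fibrosarcoma line after 48 hours of compound exposure at 37 degrees C was determined by luminescence with CellTiter-Glo, and concentration-effect curves were then fitted and categorized.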
HT1080 IDH1KD tx – toxicity to HT-1080 IDH1 knockdown cells (counter line); HT-1080 IDH1 knockdown viability, ATP luminescence, 48 h; Potency, µM (doses to about 46.1 µM), for inactives: top-dose activity, negative = toxicity, usual class: cytotoxic; 2% of 360,000 active;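 note: potency is the fitted concentration of half-maximal effect; 0% = DMSO wells and -100% = cell-free medium wells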
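Cytotoxicity counter-line: IDH1KD HT-1080, 48 h, CellTiter-Glo. Curves classed by r2, magnitude and activity.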
IL1B secr inh – inhibitors of inflammasome signaling (IL-1 beta secretion). activity change, % at 57.5 µM. AID 743279. THP-1 LPS/ATP IL-1B secretion, AlphaLISA, 16 h; active compounds read low. 4.7% of 360,000 active; in the data active = activity change below about -50%; inconclusive = mostly about -30% to -49%
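Secreted IL-1B measured by AlphaLISA bead assay after 16 h compound exposure of THP-1 cells; compounds (final up to 57.5 uM) added 1 h before LPS (250 ng/mL) and ATP (1.25 mM) stimulation; lower signal means less secretion.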
Numbers without * were called inactive; ? = inconclusive; nt = no result shown; [ ] = another dose, or the depositor's remark. Unless noted, calls come from the whole dose curve; as a rule, active = well fitted curve in the direction sought with a large enough effect; inconclusive = small, poorly fitted or top-dose-only effect, or another doubt; inactive = no such curve, though single readings can be large; an effect the other way counts as inactive or inconclusive. Unless noted, % is set by controls: 0 for no effect and ±100 for the full control effect.

SMILES | DT40 TDP1 CPT | uPA generation | DT40 TDP1 no CPT | HT1080NT lethal | HT1080 IDH1KD tx | IL1B secr inh
Cc1oc(-c2cccc(Cl)c2)nc1CN1CCC(C(=O)NCCCN2CC(C)CC(C)C2)CC1 (stereo not given) | ? | 1% | 21µM* | 4% | -1% | -10
Oc1ccc(-c2cn3c(n2)SCC3)cc1O | ? | -7% | 23µM* | ? | -24% | 70
CC(=O)N(Cc1ccccc1)C1CC(=O)N(Cc2ccccc2)C1=O (stereo not given) | 8% | 0% | -23% | -6% | 0% | -8
CC(Oc1ccccc1F)C(=O)NCC1(N2CCOCC2)CCCCC1 (stereo not given) | ? | nt | 18µM* | nt | nt | nt
CCn1c(=O)n(-c2ccc(F)c(Cl)c2)c(=O)c2sc3ccccc3c21 | 1% | nt | -19% | nt | nt | nt
O=C(CCN1C(=O)/C(=C/c2ccccc2Cl)SC1=S)NNC(=O)c1ccccc1O | ? | -6% | ? | ? | ? | 32
O=C(CCc1ccc(F)c(F)c1)NC1CCCN(Cc2ccc(Cl)cc2)C1 (stereo not given) | ? | 1% | ? | -17% | -22% | -78*
Cc1ccc(N=C2NC(=O)/C(=C\c3ccc(C)s3)S2)cc1 | -16% | 2% | ? | 28% | 29% | -11
N#Cc1cnn(-c2cccc(Cl)c2)c1-n1cccc1 | 2% | -4% | 1% | 8% | 0% | 17
O=S(=O)(Nc1ccc(-c2ccc3nncn3n2)cc1)c1cccc(F)c1 | -25% | 5% | -18% | 0% | -12% | 6
CCc1nc2ccc(C(=O)NCCc3ccc(OC)cc3OC)cc2nc1CC | 26µM* | nt | 18µM* | nt | nt | nt
Clc1cccc(CNc2ccn3nc(-c4ccc(OCc5ccccc5)cc4)cc3n2)c1 | 16µM* | nt | ? | -13% | -26% | -16
CC(=O)Oc1ccc([C@@H]2COc3c(ccc4c3C=CC(C)(C)O4)C2)c(OC(C)=O)c1 | ? | 0% | ? | 10% | 10% | -1
COc1ccc(NC(C)=O)cc1NC(=O)CN1CCN(CC(=O)Nc2ccccc2Cl)CC1 | ? | 3% | 21µM* | -3% | 0% | ?
COc1cc(/C=N/Nc2nc3ccccc3[nH]2)cc(OC)c1O | 4.1µM* | -10% | 3.7µM* | -30% | ? | -99*
COc1ccc(/C(C)=N/Nc2ccc(C(=O)O)cc2)c(OC)c1 | -27% | -5% | -19% | -1% | -10% | 28
Cc1cc(C)c(NC(=O)CN(C)C(C)C(=O)N2CCc3ccccc32)c(C)c1 (stereo not given) | ? | 2% | ? | 4% | 7% | 11
O=C(C[N+]1(CCO)CCOCC1)c1ccc(F)c2ccccc12 | -117% | nt | ? | nt | nt | nt
Cc1ccc(CNC(=O)CCc2cn(Cc3ccc(C)cc3)c3ccccc23)cc1 | -25% | nt | -25% | nt | nt | nt
Nc1ncnc2c1ncn2[C@@H]1O[C@H](C(=O)N(CCC2=CCCCC2)CC2CC2)[C@@H](O)[C@H]1O | ? | nt | 16µM* | 3% | 5% | 6
Oc1ccc(Oc2ccc3c(C(F)(F)F)cc(C(F)(F)F)nc3n2)cc1 | 15µM* | -1% | 18µM* | -2% | -6% | -7
O=S1(=O)C[C@@H](N2CCC(Cc3ccccc3)CC2)[C@H](COCc2ccccc2)N1 | 18µM* | nt | 23µM* | -5% | 0% | 18
Cc1cccc(CNc2ncncc2-c2ccc(C(=O)N(C)C)cc2)c1 | ? | nt | 3.7µM* | nt | nt | nt
O=C(NCC1CCCN(Cc2cccc(F)c2)C1)c1cccc2ccccc12 (stereo not given) | -20% | 14% | 0% | 1% | -9% | -29
CN(C)CCC1(c2ccccc2)CCN(C)C1=O (stereo not given) | -12% | nt | 0% | -7% | -4% | 8
SMILES | DT40 TDP1 CPT | uPA generation | DT40 TDP1 no CPT | HT1080NT lethal | HT1080 IDH1KD tx | IL1B secr inh
CCOC(=O)C1CCCN(C(=O)c2cc(Nc3ccc(OC)cc3OC)nc3ccccc23)C1 (stereo not given) | 16µM* | -1% | 21µM* | 1% | -3% | 6
Cc1nc2ccc(S(=O)(=O)NC(C(=O)NCc3ccc(Cl)cc3)C(C)C)cc2s1 (stereo not given) | 6% | nt | -4% | nt | nt | nt
O=S(=O)(c1ccc(Br)s1)N1CCN(c2ccnc3cc(Cl)ccc23)CC1 | ? | 2% | 18µM* | -19% | ? | nt
COc1ccc2cnn(CCOc3cc(C)ccc3C(C)C)c(=O)c2c1OC | 16µM* | 2% | 16µM* | -5% | -17% | 21
COc1ccc(C(=O)Nc2cc3c(cc2N2CCCCC2)n(C)c(=O)n3C)cc1OC | ? | -3% | 21µM* | -23% | -22% | -30
O=C(NCCCN1CCCC1)c1cc2c(Cl)nc3ccccc3c2s1 | 15µM* | -9% | 12µM* | ? | 21µM* | nt
CCOC(=O)N=Nc1c2ccccc2c2nc3no[nH]c3nc12 | 0.41µM* | -16% | 1.3µM* | 1.2µM* | 1µM* | -103*
Cc1ccc(S(=O)(=O)N2[C@H](CC(=O)c3cccc4ccccc34)OC[C@@H]2C)cc1 | ? | nt | ? | ? | -29% | -3
COc1ccc(C(=O)NC(=S)Nc2ccc(N3CCOCC3)c(Cl)c2)cc1[N+](=O)[O-] | 13µM* | 13% | 21µM* | -1% | 0% | 7
O=C(Nc1cccnc1)C1(F)C(F)(F)C(F)(F)C(F)(F)C(F)(F)C1(F)F | ? | -1% | ? | 13% | 1%[9.24 µM] | -67*
O=C(C(O)c1ccccc1)N1N=C(c2ccccc2)CC1(O)C(F)(F)F (stereo not given) | 8% | 0% | ? | 7% | 5% | -16
COc1ccc(/C=C/c2nc(C#N)c(N3CCCCCC3)o2)cc1OC | 12µM* | nt | 8.2µM* | nt | nt | nt
Oc1ccccc1CN1CCCC(N2CCc3ccccc3C2)C1 (stereo not given) | -25% | 11% | ? | -16% | -19% | -8
Cc1ccc(C)c(NC(=O)CSc2n[nH]c(-c3ccncc3)n2)c1 | -7% | 3% | -20% | 12% | 13% | 0
CC1(C)CC(=O)C=C(c2cccc(Cl)c2O)C1 | -21% | -10% | -5% | 9% | 10% | -7
CCCn1c(-c2ccc(S(=O)(=O)N3CCOCC3)cc2)csc1=Nc1ccc(OCC)cc1 | 4.1µM* | nt | 2.9µM* | nt | nt | nt
CC(=O)Nc1ccc(S(=O)(=O)N2CCCc3ccccc32)cc1 | 6.5µM* | ? | 9.2µM* | 8.9µM* | 7.1µM* | 54
N#Cc1c(SCC(=O)N2CCOCC2)nsc1SCC(=O)N1CCOCC1 | -5% | 2% | -1% | 18% | 12% | 7
COc1ccc(CN(C(=O)/C=C/C(=O)c2ccc(OC)cc2O)C(C(=O)NC2CCCCC2)c2ccncc2)cc1 (stereo not given) | ? | -12% | ? | 0% | -4% | ?
Cn1c(SCC(=O)c2ccc(O)c(O)c2)nnc1-c1ccccc1 | ? | ? | ? | -25% | -1% | 0
CCOP(=O)(OCC)C(Nc1ccccc1)c1ccc2c(c1)OCO2 (stereo not given) | 13µM* | 4% | ? | -8% | 5% | 5
